Polio RdRp inh – poliovirus RNA polymerase inhibition | P03300 | poliovirus polymerase elongation, fluorescence polarization; stronger effect = lower value | % elongation, % (compound at 16.7 µg/mL) | actives 0.66% (n = 150,000) | AID 588519; in the data active = % elongation below about 90%
Target sequence (P03300 1749-2209 limits assumed): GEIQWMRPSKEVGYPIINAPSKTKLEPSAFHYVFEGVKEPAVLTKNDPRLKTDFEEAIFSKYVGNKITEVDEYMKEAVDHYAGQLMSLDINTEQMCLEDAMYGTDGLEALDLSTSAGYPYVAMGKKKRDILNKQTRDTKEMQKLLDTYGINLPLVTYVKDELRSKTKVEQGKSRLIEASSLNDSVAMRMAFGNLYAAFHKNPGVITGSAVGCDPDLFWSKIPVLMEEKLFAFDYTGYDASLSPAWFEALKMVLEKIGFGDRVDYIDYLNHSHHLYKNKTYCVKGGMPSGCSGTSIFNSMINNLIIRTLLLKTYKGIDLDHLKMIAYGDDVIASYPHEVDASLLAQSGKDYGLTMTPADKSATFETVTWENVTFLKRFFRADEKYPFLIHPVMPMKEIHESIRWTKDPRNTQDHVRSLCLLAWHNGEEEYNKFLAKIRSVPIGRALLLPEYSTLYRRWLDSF
MenB inh – blocks the Mycobacterium tuberculosis MenB enzyme; actives 0.43% (n = 100,000); MenB enzyme assay, absorbance read-out; inhibition, % (test concentration not listed); in the data active = inhibition above about 21%, passing the limit was not always enough
Mtb MbtI inh – inhibitors of Mycobacterium tuberculosis siderophore enzyme MbtI | actives 0.89% (n = 100,000) | purified MbtI enzyme, fluorescence intensity read-out | P9WFX0 | AID 493033 | inhibition, % (test concentration not listed); in the data active = inhibition mostly above about 56%, no sharp cut-off; inactive = mostly below about 77%
AID504770 – E. coli YBA685 growth inhibition, screen for V. cholerae RctB inhibitors | z-score (concentration not given with the values) | actives 0.27% (n = 130,000) | E. coli YBA685 rctB-dependent plasmid, OD600 growth, 3 h; stronger effect = lower value; in the data active = z-score below about -2, passing the limit was not always enough
An asterisk follows results filed as active; nt = no result given. Rows were chosen to be rich in hits. Some 1.5% of all compounds tested hit in one or more screens of this group.

SMILES	Polio RdRp inh	MenB inh	Mtb MbtI inh	AID504770
Cc1[nH]n(-c2ccccc2)c(=O)c1C=NC(C)C	99	-28	14	0.35
CC(C)N1CCCc2cc(CN)ccc21	31	29	nt	0.3
NNC(=S)NC1CC2CCC1C2 (stereo not given)	101	-52	-11	-0.75
CCSc1nnc(C2CCCN(C(=O)NCc3ccccc3)C2)n1C (stereo not given)	105	-42	-7	-0.65
CC(C)(C)C(=O)NC1CCN(S(C)(=O)=O)CC1	102	31*	-3	-0.35
O=C1N=c2ccccc2=C1c1sc(=S)[nH]c1O	95	-51	84*	1
NC(=O)c1cc(S(=O)(=O)NCc2ccccc2)cs1	-12*	nt	nt	nt
CCOC(=O)C1CCN(CCC(C)(C)c2ccc(C)o2)CC1	101	-37	-9	-0.9
OCCP(c1ccccc1)c1ccccc1	100	61*	-26	-0.75
CCOc1cccc(CNCCN2CCOCC2)c1	97	-46	-2	0.35
Nc1nonc1C(=O)OCc1ccccc1Cl	nt	nt	0	0.55
COCC(C)n1c(SCc2nnc(-c3ccccc3)o2)nc2ccccc2c1=O (stereo not given)	104	-12	8	1
CC1=C/C(=N\S(=O)(=O)c2ccccc2)C=CC1=O	103	-27	101*	-0.9
COc1cccc(C2=C(C(C)=O)Sc3nncn3N2C(C)=O)c1	87*	nt	nt	nt
NC(=S)N(c1ccccc1)c1ccccc1	101	32*	5	1.1
On1ccccc1=S	97	12	92*	-5.3*
NC(CO)C12CC3CC(CC(C3)C1)C2 (stereo not given)	103	nt	2	2.5
CC(=O)Oc1c(Br)cc2oc(=O)sc2c1Br	99	-65	91*	0.5
COc1ccccc1NC(=O)c1oc2ccccc2c1NC(=O)Cc1cccc(C)c1	102	-40	26	-0.75
O[N+]1=CC=CCC1=S.On1ccccc1=S.[Zn]	101	2	15	-4*
CCOC(=O)N=c1oc2cc(Cl)c(Cl)cc2o1	99	4	96*	-2.5
O=C(Nc1nc(-c2csc(NC(=O)C3CC3)n2)cs1)C1CC1	nt	nt	nt	-0.4
CCN(c1ccccc1)S(=O)(=O)c1ccc(-c2n[nH]c(C)c2C)s1	100	-27	12	-0.3
CC1CC(=S)Nc2ccccc2S1 (stereo not given)	102	-24	24	-0.15
O=C(COC(=O)c1ccccc1Cl)c1ccc(Cl)cc1	105	2	-8	-0.45
SMILES	Polio RdRp inh	MenB inh	Mtb MbtI inh	AID504770
Cc1ccc(C)n1CCC(=O)O	69*	-52	1	0.5
CCOC(=O)c1c(C)c(C)c(C)[nH]c1=S	101	-4	91*	-0.35
O=C(OCc1nc2ccccc2c(=O)[nH]1)c1ccc(S(=O)(=O)N2CCCC2)cc1	105	-12	-9	0.25
O=C1C(Nc2cccc(O)c2)=C(n2nnc3ccccc32)C(=O)c2ccccc21	51*	-55	9	-1.2
C#CCNc1cc(Cl)ccc1Cl	101	5	-3	0.2
CO/N=C(/C(=O)N[C@@H]1C(=O)N2C(C(=O)O)=C(COC(C)=O)CS[C@H]12)c1csc(N)n1	100	4	-15	-3.1*
CCCN=c1ssc(=O)n1CCC	91	0	67*	-1.5
O=C(N[C@@H](CO)[C@H](O)c1ccc([N+](=O)[O-])cc1)C(Cl)Cl	101	-5	-15	-2.7*
COc1ccc(N2C(=O)CC(Sc3nc4ccccc4c(=O)n3CCO)C2=O)cc1 (stereo not given)	107	-15	100	-2.1*
COC(=O)c1sc(N)c(C(=O)OC)c1COC(=O)c1ccc2c(c1)C(=O)N(Cc1ccco1)C2=O	103	1	2	0.35
COc1ccc(/C=N/n2cnnc2)cc1	103	-2	11	0.5
COCCn1c(C)cc(/C=N/n2c(Cc3cccc4ccccc34)n[nH]c2=S)c1C	93	-31	73*	1
COc1ccccc1C(CC#N)c1ccco1 (stereo not given)	100	-33	1	-0.15
N#Cc1nc2[nH]c(-c3ccccc3)cc(=O)n2c1C#N	90*	-4	105	0.1
O=C(CSc1nnc(-c2ccco2)c(-c2ccco2)n1)N1c2ccccc2Sc2ccc(Cl)cc21	101	33*	44	-0.75
O=C(OCC(=O)c1c[nH]c2ccccc12)c1ccc2c(c1)OCCO2	103	-9	10	0.9
CC[n+]1c(-c2ccccc2)c2cc(N)ccc2c2ccc(N)cc21	75*	12	4	-0.05
CCCN1CCN(C(=O)c2cn(C)c(=O)c3cc(OC)c(OC)cc23)CC1	100	13	16	0.3
COC(=O)c1c(-c2cccs2)csc1NC(=O)COc1ccccc1	66*	nt	nt	nt
O=C1CSc2ccccc2N1Cc1n[nH]c(=S)n1Cc1ccccc1	99	-30	56*	-0.4
CC(=O)N1CCc2c(sc3c2c(=O)n(-c2ccccc2)c(=O)n3Cc2ccccc2F)C1	nt	nt	nt	0.1
O=S1(=O)CCC(NC(=S)S)C1 (stereo not given)	101	nt	96*	-1.6
CCS(=O)(=O)NCC1COC2(CCCCC2)O1 (stereo not given)	101	-9	0	0.5
CC(=O)Nc1ccc(C(=O)CSc2nnnn2C(C)C)cc1	102	-28	10	0.1
COc1ccc(Cc2nnc3n2N=C(c2ccc(C)c(C)c2)C(C)S3)cc1OC (stereo not given)	87*	-18	47	-0.2
SMILES	Polio RdRp inh	MenB inh	Mtb MbtI inh	AID504770
CCC(C)NS(=O)(=O)c1ccc(S(=O)(=O)N(Cc2ccc(C)o2)C2CCCC2)cc1 (stereo not given)	102	33*	-2	0.9
N#C/C=C/N1CCN(C/C=C/c2ccccc2)CC1	107	0	7	1.2
C=C(C)CSc1n[nH]c(=S)s1	96	4	100	-0.25
CCC(=O)Nc1nnc2n1CCS2	107	nt	nt	nt
CCn1cnc2cc(NCc3cccc(Br)c3)ccc21	103	-14	9	-1.6
O=C(COC(=O)c1ccco1)NCC1CCCO1 (stereo not given)	99	35*	-3	0
Cc1ccccc1N1CCN(C(=O)c2ccccc2O)CC1	nt	nt	nt	0
S=c1nc(-c2cccs2)cn[nH]1	101	-33	74*	1.6
O/N=C/c1c(O)ccc2ccccc12	98	32*	-49	-0.05
CCCC(=O)OC1C(=O)c2ccccc2OC1c1ccccc1 (stereo not given)	nt	nt	nt	-0.3
Cn1nc(C(=O)N2CCCCC2)c2c1-c1ccccc1SC2	101	0	87*	-1.1
O=C1N=c2ccccc2=C1c1sc(N2CCCCC2)nc1O	58*	-40	81	0.15
COc1ccc(NC(=O)CSc2nc3ccccc3[nH]c2=O)cc1	nt	nt	nt	0.65
NC(=O)Cn1cnc2sc3c(c2c1=O)CCC3	90*	-24	nt	-0.25
Cc1cc(C)nc(SCCSc2nc(C)cc(C)n2)n1	100	34*	-11	0.25

From PubChem BioAssay
